Data: PubChem BioAssay (NCI)
About 79,000 compounds went through this panel and 15% of them were active in at least one assay; those are over-represented in the sample as a whole. Active and inactive are the calls of the source. Cut-off read from the data, not from the text of the source: active = growth inhibition above about 70%; inactive = the rest.

What was measured:
[1] = NCI Yeast Anticancer Drug Screen. Data for the rad52 strain (AID 147);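 note: 0% = growth of vehicle-treated control cultures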; settings: S. cerevisiae rad52 mutant growth inhibition, active compounds read high
In short: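 Vehicle-treated cultures served as the reference for growth inhibition of compound-exposed yeast bearing a DNA repair mutation.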

[2] = NCI Yeast Anticancer Drug Screen. Data for the wt1 strain (AID 149);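 note: 0% = growth of vehicle-treated wt1 cultures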; settings: S. cerevisiae wt1 strain (SPY 50644) growth inhibition, active compounds read high
In short: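 Measured: growth of wt1 yeast under compound versus vehicle treatment, reported as inhibition.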

[3] = NCI Yeast Anticancer Drug Screen. Data for the rad50EPP+ strain (AID 151);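 note: 0% = growth of vehicle-treated control cultures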; settings: S. cerevisiae rad50 mutant strain, active compounds read high
In short: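 In this screen, rad50EPP+ yeast were exposed to compounds. Growth inhibition was scored against vehicle-treated controls.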

[4] = NCI Yeast Anticancer Drug Screen. Data for the mgt1 strain (AID 153); settings: S. cerevisiae mgt1 mutant growth inhibition, active compounds read high
In short: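 mgt1 strain exposed; growth vs vehicle control recorded as inhibition.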

[5] = NCI Yeast Anticancer Drug Screen. Data for the rad50 strain (AID 155);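 note: 0% = growth of vehicle-only cultures of the same strain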; settings: S. cerevisiae rad50 strain growth inhibition, active compounds read high
In short: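 Growth of the mutant yeast was measured after compound exposure and referenced to vehicle-treated cultures.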

[6] = NCI Yeast Anticancer Drug Screen. Data for the mec2-1 strain (AID 157); settings: S. cerevisiae mec2-1 strain, active compounds read high
In short: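 Vehicle-treated cultures served as reference for growth inhibition of compound-exposed mec2-1 yeast.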

[7] = NCI Yeast Anticancer Drug Screen. Data for the rad14 strain (AID 159);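 note: 0% = growth of vehicle-treated control cultures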; settings: S. cerevisiae rad14 strain growth inhibition, active compounds read high
In short: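 Here, inhibition of yeast growth was measured after compound exposure, using a strain with a genetic defect in DNA damage repair and vehicle-treated cultures as the reference.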

[8] = NCI Yeast Anticancer Drug Screen. Data for the sgs1 mgt1 strain (AID 161);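 note: 0% = growth of cultures given vehicle only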; settings: S. cerevisiae sgs1 mgt1 strain, active compounds read high
In short: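 Mutant yeast exposed to compound; growth scored against vehicle-only wells.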

[9] = NCI Yeast Anticancer Drug Screen. Data for the CLN2oe strain (AID 163);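 note: 0% = growth of vehicle-only control cultures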; settings: S. cerevisiae CLN2oe strain, active compounds read high
In short: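 Inhibition relative to vehicle-treated yeast is reported. Cells: strain with genetic alteration in cell-cycle control, grown with compound.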

[10] = NCI Yeast Anticancer Drug Screen. Data for the cln2 rad14 strain (AID 165);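 note: 0% = growth equal to vehicle treated cultures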; settings: S. cerevisiae cln2 rad14 strain, active compounds read high
In short: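 Each compound was tested on cln2 rad14 yeast. Inhibition of growth was calculated against vehicle-exposed controls.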

[11] = NCI Yeast Anticancer Drug Screen. Data for the bub3 strain (AID 167); settings: S. cerevisiae bub3 mutant strain, active compounds read high
In short: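 Whole-cell yeast assay. The mutant strain was incubated with compounds, and growth inhibition was determined by comparison with vehicle-treated cells.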

[12] = NCI Yeast Anticancer Drug Screen. Data for the wt2 strain (AID 169);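 note: 0% = growth of vehicle-treated yeast cultures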; settings: S. cerevisiae wt2 strain growth inhibition, active compounds read high
In short: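 Inhibition of yeast growth was determined after compound treatment, normalised to controls receiving only vehicle.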

[13] = NCI Yeast Anticancer Drug Screen. Data for the mlh1 strain (AID 171);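 note: 0% = growth of vehicle-treated control cultures of the same strain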; settings: S. cerevisiae mlh1 strain growth inhibition, active compounds read high
In short: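 Vehicle-normalised growth inhibition of a repair- or checkpoint-altered yeast strain following compound treatment.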

[14] = NCI Yeast Anticancer Drug Screen. Data for the sgs1 strain (AID 173);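 note: 0% = growth of vehicle-only control cultures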; settings: S. cerevisiae sgs1 mutant, active compounds read high
In short: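 Screen format: yeast with repair or checkpoint alterations, compound exposure, growth read relative to vehicle.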

[15] = NCI Yeast Anticancer Drug Screen. Data for the mlh1 rad18 strain (AID 175); settings: S. cerevisiae mlh1 rad18 strain growth inhibition, active compounds read high
In short: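 Vehicle-treated cultures served as the reference for growth inhibition in a yeast strain carrying DNA damage repair alterations exposed to each compound.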

[16] = NCI Yeast Anticancer Drug Screen. Data for the rad18 strain (AID 177); settings: S. cerevisiae rad18 mutant growth inhibition, active compounds read high
In short: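 Test articles were incubated with altered yeast defective in DNA damage repair. Results are given as inhibition of growth versus vehicle.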

[17] = at 5.0 µM (retest, dose inferred, filed as 0.5)
[18] = at 50.0 µM (retest, dose inferred, filed as 5.0)

Measured: growth inhibition

O=C1OC(C2=CC(=O)c3ccccc3C2=O)C(Cl)=C1Cl (stereo unspecified)
active: [1]; at 33.0 µM 89% | [1]; at 100.0 µM 91% | [3]; at 33.0 µM 81% | [3]; at 100.0 µM 82% | [5]; at 50.0 µM 86.3% | [6]; at 50.0 µM 80.9% | [8]; [18] 78% | [8]; at 50.0 µM 95.5% | [10]; at 50.0 µM 95.3% | [14]; at 33.0 µM 79% | [14]; at 100.0 µM 87% | [15]; [18] 77% | [15]; at 50.0 µM 94.8% | [16]; at 3.7 µM 79% | [16]; at 11.0 µM 92% | [16]; at 33.0 µM 95% | [16]; at 100.0 µM 94%
inactive: [1]; at 1.2 µM 3% | [1]; at 3.7 µM 15% | [1]; at 11.0 µM 46% | [2]; at 1.2 µM 1% | [2]; at 3.7 µM 9% | [2]; at 11.0 µM 9% | [2]; at 33.0 µM 14% | [2]; at 100.0 µM 28% | [3]; at 1.2 µM 3% | [3]; at 3.7 µM 13% | [3]; at 11.0 µM 47% | [4]; at 1.2 µM -1% | [4]; at 3.7 µM 0% | [4]; at 11.0 µM 1% | [4]; at 33.0 µM 12% | [4]; at 100.0 µM 24% | [5]; at 1.2 µM 0% | [5]; at 3.7 µM 1% | [5]; [17] 5% | [5]; at 11.0 µM 11% | [5]; at 33.0 µM 30% | [5]; [18] 44% | [5]; at 100.0 µM 47% | [6]; at 1.2 µM -1% | [6]; at 3.7 µM 6% | [6]; [17] 1% | [6]; at 11.0 µM 14% | [6]; at 33.0 µM 34% | [6]; [18] 47% | [6]; at 100.0 µM 56% | [7]; at 1.2 µM 0% | [7]; at 3.7 µM 4% | [7]; at 11.0 µM 12% | [7]; at 33.0 µM 37% | [7]; at 100.0 µM 69% | [8]; [17] 17% | [9]; at 1.2 µM -2% | [9]; at 3.7 µM -13% | [9]; at 11.0 µM -4% | [9]; at 33.0 µM 12% | [9]; at 100.0 µM 30% | [10]; [17] 0% | [10]; [18] 51% | [11]; at 1.2 µM 3% | [11]; at 3.7 µM -1% | [11]; [17] -1% | [11]; at 11.0 µM -2% | [11]; at 33.0 µM 2% | [11]; [18] 6% | [11]; at 50.0 µM 57.4% | [11]; at 100.0 µM 12% | [12]; at 1.2 µM 1% | [12]; at 3.7 µM 1% | [12]; at 11.0 µM 4% | [12]; at 33.0 µM 13% | [12]; at 100.0 µM 36% | [13]; at 1.2 µM -2% | [13]; at 3.7 µM 3% | [13]; at 11.0 µM 6% | [13]; at 33.0 µM 22% | [13]; at 100.0 µM 13% | [14]; at 1.2 µM 4% | [14]; at 3.7 µM 13% | [14]; at 11.0 µM 48% | [15]; [17] 11% | [16]; at 1.2 µM 31%

O=C1C=C(Cl)C(=O)C(c2ccc(Cl)cc2)=C1
inactive: [1]; at 1.2 µM -33% | [1]; at 3.7 µM -7% | [1]; at 11.0 µM 11% | [2]; at 1.2 µM 1% | [2]; at 3.7 µM 5% | [2]; at 11.0 µM 21% | [3]; at 1.2 µM 40% | [3]; at 3.7 µM 49% | [4]; at 1.2 µM 2% | [4]; at 3.7 µM 39% | [5]; at 1.2 µM -4% | [5]; at 3.7 µM -1% | [5]; [17] 21% | [5]; at 11.0 µM 44% | [6]; at 1.2 µM 0% | [6]; at 3.7 µM 34% | [6]; [17] 21% | [6]; at 11.0 µM 67% | [7]; at 1.2 µM 11% | [7]; at 3.7 µM 23% | [7]; at 11.0 µM 42% | [8]; [17] 17% | [9]; at 1.2 µM 31% | [9]; at 3.7 µM 32% | [9]; at 11.0 µM 69% | [10]; [17] 24% | [11]; at 1.2 µM 5% | [11]; at 3.7 µM 20% | [11]; [17] 6% | [11]; at 11.0 µM 62% | [12]; at 1.2 µM -27% | [12]; at 3.7 µM -9% | [12]; at 11.0 µM 13% | [13]; at 1.2 µM 34% | [13]; at 3.7 µM 61% | [14]; at 1.2 µM 18% | [14]; at 3.7 µM 37% | [14]; at 11.0 µM 66% | [15]; [17] 39% | [16]; at 1.2 µM 16% | [16]; at 3.7 µM -4% | [16]; at 11.0 µM 53%
active: [1]; at 33.0 µM 98% | [1]; at 100.0 µM 96% | [2]; at 33.0 µM 97% | [2]; at 100.0 µM 97% | [3]; at 11.0 µM 83% | [3]; at 33.0 µM 98% | [3]; at 100.0 µM 96% | [4]; at 11.0 µM 82% | [4]; at 33.0 µM 98% | [4]; at 100.0 µM 97% | [5]; at 33.0 µM 97% | [5]; [18] 97% | [5]; at 50.0 µM 91.5% | [5]; at 100.0 µM 97% | [6]; at 33.0 µM 98% | [6]; [18] 99% | [6]; at 50.0 µM 92.5% | [6]; at 100.0 µM 97% | [7]; at 33.0 µM 95% | [7]; at 100.0 µM 96% | [8]; [18] 95% | [8]; at 50.0 µM 93.5% | [9]; at 33.0 µM 98% | [9]; at 100.0 µM 96% | [10]; [18] 98% | [10]; at 50.0 µM 90.8% | [11]; at 33.0 µM 98% | [11]; [18] 98% | [11]; at 50.0 µM 91.8% | [11]; at 100.0 µM 94% | [12]; at 33.0 µM 94% | [12]; at 100.0 µM 96% | [13]; at 11.0 µM 84% | [13]; at 33.0 µM 97% | [13]; at 100.0 µM 96% | [14]; at 33.0 µM 98% | [14]; at 100.0 µM 96% | [15]; [18] 97% | [15]; at 50.0 µM 91.6% | [16]; at 33.0 µM 96% | [16]; at 100.0 µM 97%
